# Measurements reported in PubChem BioAssay (NCATS).
# Values without a mark were called inactive. Calls follow the shape of the dose curve; as a rule, active = well fitted activation curve with a large enough effect; inconclusive = small, poorly fitted or top-dose-only effect; inactive = flat fitted curve, though single readings scatter.
# Assay: Confirmation and Secondary Assay for Modulators of Hemoglobin Beta Chain Splicing at IVS2 654 locus (AID 910);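 also: HeLa cells stably carrying EGFP split by mutant beta-globin IVS2-654 intron; % of control where 0% means no effect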
# Conditions: HeLa EGFP-654 splicing reporter, GFP fluorescence, 48 h; series mostly up to 46.1 µM; activation (splicing correction): at the top concentration
# Source text: NIH Chemical Genomics Center [NCGC] NIH Molecular Libraries Screening Centers Network [MLSCN] MLSCN Grant: 1 X01 MH080684-01 PI Name: Dr. Ryszard Kole NCGC Assay Overview: Modulation of Alternative Splicing as Therapy Abnormal splicing is associated with a number of diseases, including cancer and genetic diseases such as cystic fibrosis, muscular dystrophy and beta-thalassemia. Alteration of disease associated splicing patterns provides a promising target for treatment. […] Mutations in the second intron of the b-globin gene at positions 654 or 705 are clinically relevant and cause mis-splicing which results in an out of frame gene product. […] EGFP-654 HeLa Cells as screen system. HeLa cell lines were stably transfected with a construct in which the EGFP (enhanced green fluorescent protein) cDNA was interrupted by the second intron of the beta-globin gene (IVS2-654). The ISV2 intron contains mutations which cause mis-splicing of EGFP and premature termination of EGFP which results in a nonfluorescent protein product. […] Expression of the transgene was driven by the CMV promoter. We concluded that a low molecular weight compound, which restored correct splicing of intron 2 would also generate functional EGFP protein, resulting in a fluorescent signal. Thus, the HeLa cells that express the EGFP-654 construct can be used for high throughput screening of a chemical library.
# NCGC Assay Protocol Summary: Confirmatory Screening. Freshly thawed HeLa EGFP-654 cells were seeded in 5 ul of optimem media (Invitrogen) containing 2 % fetal calf serum (Hyclone) and 1x penicillin/streptomycin (Invitrogen) at a concentration of 500 cells per well in 1536-well plates. Cells were incubated overnight at 37C in 5% CO2. The next day, cells were treated with DMSO, 500 nM antisense ISV2 654 PNA control oligo, or library compound and allowed to grow at 37C in 5% CO2 for 2 days. The PNA oligo blocked the mutation site in the intron and allowed proper (wild type) splicing to occur, resulting in full length EGFP expression and also allowed for optimization of the assay parameters. Plates were read in the Acumen Explorer (TTP Labtech) using 488 nm laser excitation and 500-520 nm emission PMT filter in a 1 x 8 uM capture mode. Fluorescnet objects ranging in size from 5 to 250 uM were measured and the total peak GFP intensity for each well was used for data analysis. Keywords: Thalassemia, beta-thalassemia, beta-globin, EGFP, ISV2 654, ISV2 705, SSO, PNA, antisense, splicing, MLSMR, MLSCN, NIH Roadmap, qHTS, NCGC
row,SMILES,activation (splicing correction)
1,O=c1[nH]oc2c1CCNC2,2.31% [at 38.3 µM]
2,O=c1oc2ccccc2c(O)c1Cc1c(O)c2ccccc2oc1=O,2.64%
3,CCC1(CC)C(=O)C=CNC1=O,0.853%
4,CCOP(=S)(OCC)Oc1ccc2c(C)c(Cl)c(=O)oc2c1,1.03% [at 38.3 µM]
5,CC(NC(C)(C)C)C(=O)c1cccc(Cl)c1 (configuration not stated),0.982%
6,Oc1ccc(Cl)cc1,5.81%
7,c1ccc2c(c1)sc1ccccc12,0.0586%
8,CCC1(c2ccc(N)cc2)CCC(=O)NC1=O (configuration not stated),5.86%
9,O=C(CCCN1CCC2(CC1)C(=O)NCN2c1ccccc1)c1ccc(F)cc1,-2.23%
10,COc1cc(OC)c(OC)cc1C=O,13.4%
11,O=C(O)CCCc1ccc(N(CCCl)CCCl)cc1,16.7%
12,Clc1ccc(C(c2ccc(Cl)cc2)C(Cl)(Cl)Cl)cc1,-0.263% [at 38.3 µM]
13,CNC(C)(C)Cc1ccccc1,7.54%
14,NCCc1ccc(O)cc1,-1.02%
15,COP(=S)(OC)Oc1ccc(SC)c(C)c1,-1.06% [at 38.3 µM]
16,O=C1c2ccccc2C(=O)c2ccccc21,27.1%
17,O=P1(N(CCCl)CCCl)NCCCO1 (configuration not stated),5.6%
18,CC(C)(C)NCC(O)c1ccccc1Cl (configuration not stated),3.76%
19,CC(C)N(CCC(C(N)=O)(c1ccccc1)c1ccccn1)C(C)C (configuration not stated),2.03%
20,CC(C)c1cccc(C(C)C)c1O,4.25%
21,NC(=O)CS(=O)C(c1ccccc1)c1ccccc1 (configuration not stated),9.33%
22,NC(=O)c1cc([N+](=O)[O-])cc([N+](=O)[O-])c1,0.396%
